D2 ag-1: HTS Assay for Allosteric Agonists of the Human D2 Dopamine Receptor: Primary Screen for Agonists; HEK293 T-REx D2 cells, calcium flux agonist mode; activation, % at 2 µM; 340,000 compounds, 0.53% hits; AID 485358, 2010;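 active means activation over 3 SD above normal in the single-dose calcium agonist read, cut at about 30% in these data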; further: 0% is about no effect
Target sequence (P14416 whole entry, looked up): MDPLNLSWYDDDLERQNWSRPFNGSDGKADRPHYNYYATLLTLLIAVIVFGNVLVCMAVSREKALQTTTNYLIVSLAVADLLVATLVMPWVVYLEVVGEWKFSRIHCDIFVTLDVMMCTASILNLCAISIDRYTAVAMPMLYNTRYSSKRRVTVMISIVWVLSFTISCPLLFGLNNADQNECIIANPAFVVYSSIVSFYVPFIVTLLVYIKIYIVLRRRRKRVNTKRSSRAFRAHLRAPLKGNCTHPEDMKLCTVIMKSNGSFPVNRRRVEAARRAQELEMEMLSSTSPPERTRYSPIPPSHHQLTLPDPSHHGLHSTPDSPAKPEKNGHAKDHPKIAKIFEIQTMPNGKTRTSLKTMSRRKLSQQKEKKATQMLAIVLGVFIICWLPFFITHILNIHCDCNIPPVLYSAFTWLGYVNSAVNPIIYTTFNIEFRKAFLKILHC
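Calcium-flux readout, 1 cycle/sec over 180 s following compound pin transfer, in inducible HEK293 Trex D2 cells (force-coupled); dopamine controls included. Positive calcium responses during this window marked compounds as potential agonists.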
D2 PAM-1: HTS Assay for Positive Allosteric Modulators of the Human D2 Dopamine Receptor: Primary Screen for Potentiators. potentiation, % at 10 µM. 340,000 compounds, 0.34% hits. HEK293 T-REx D2, calcium flux, EC20 dopamine potentiation. AID 485347, 2010;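 active means potentiation over 3 SD above the plate norm, cut at about 30% in these data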; further: 0% is about no effect
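Tetracycline-induced Hek293 Trex D2 cells, force-coupled to calcium, loaded with no-wash calcium dye. Compound added with 180 s kinetic read for agonism, then EC20 dopamine and a further 180 s read for potentiation.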
D2 ag-2: Beta-Arrestin HTS for Positive Allosteric Modulators of the Human D2 Dopamine Receptor: Agonists. 360,000 compounds, 0.084% hits. DiscoveRx PathHunter D2 beta-arrestin, luminescence, 90 min; 100% = 57 uM dopamine signal. activation, % (concentration not given with the values); in the data active means activation above about 40%; inconclusive means between about 15% and that limit
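Agonist mode: compounds alone added to overnight-plated D2 PathHunter cells for 90 min at 37 C, with 57 uM final dopamine (EC100) defining full response. Beta-arrestin recruitment detected by chemiluminescent reagent, read after 1 h at ambient temperature.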
D2 PAM-2: Beta-Arrestin HTS for Positive Allosteric Modulators of the Human D2 Dopamine Receptor: Potentiators. D(2) dopamine receptor (Homo sapiens), P14416. DiscoveRx D2 beta-arrestin cells, luminescence, 90 min; 100% = 57 uM dopamine signal. potentiation, % (concentration not given with the values). 360,000 compounds, 0.23% hits; in the data active means potentiation above about 50%; inconclusive means mostly about 30% to 49%
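PathHunter D2 cells, attached overnight at 37 deg C, received compound in DMSO plus dopamine at EC20 (50 nM final) for 90 min at 37 deg C. Beta-arrestin recruitment was read as luminescence after 1 h with detection reagent at ambient temperature.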
D2 antag: HTS Assay for Allosteric Antagonists of the Human D2 Dopamine Receptor: Primary Screen for Antagonists. D(2) dopamine receptor (Homo sapiens), P14416. HEK293 TREx D2 cells, calcium flux, dopamine EC80. inhibition, % at 10 µM. 340,000 compounds, 2% hits. AID 485344, 2010; in the data active means inhibition above about 30%; inactive means below that, where a call was filed; further: 0% is about no effect
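Dopamine at EC80 is the agonist stimulus; test compounds precede it by 180 s. Calcium flux read kinetically in a force-coupled, inducible HEK293 T-REx D2 cell line.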
Numbers without * were called inactive; ? = inconclusive; · = no result shown. Most compounds without a hit are left out; they make up all but 2.4% or so of the library.

SMILES	D2 ag-1	D2 PAM-1	D2 ag-2	D2 PAM-2	D2 antag
O=C(NCC(=O)N1CCN(C(=O)c2ccccc2)CC1)c1ccccc1	-1.1	10.9	-2.7	-12.8	-7.8
Cc1cc(=O)n2nc(N3CCC(C(=O)Nc4ccc(C(C)C)cc4)CC3)sc2n1	-0.1	6.9	·	·	·
O=C(O)/C=C/C(=O)NCc1ccccc1	-0.8	-8.7	-1.3	19.2	-11.6
COc1ccc(NC(=O)C2=C(C)Nc3ncnn3C2c2ccc[nH]2)cc1 (configuration not stated)	-0.7	9.3	·	·	·
O=C(CN1CCCC1)Nc1ccc(Br)cc1	1.0	6.6	-1.6	-2.6	-22.2
Cc1ccc(-c2cc(C(=O)O)c3ccccc3n2)s1	-0.4	-7.9	-3.1	-13.2	34.2*
N#C/C(=C\c1ccccc1C(F)(F)F)C(=O)Nc1ccccc1	0.4	5.9	1.1	6.6	-4.0
CCOCCCNC(=O)Cc1ccc(F)cc1	0.9	-7.6	·	·	2.4
COc1ccccc1CNC(=O)CN(C)c1nn2c(=O)cc(C)nc2s1	0.1	2.0	·	·	·
O=c1[nH]c(C2CCN(S(=O)(=O)c3ccc(C(F)(F)F)cc3)CC2)nc2c1nnn2Cc1cccc(F)c1	0.6	0.0	-2.1	-13.4	-12.2
CCN(CC)CCCNC(=O)c1cc2c(=O)n(C)c3ccccc3c2n1C	0.4	-15.2	-2.3	-7.2	-25.3
CC(C)c1nnc(NC(=O)CC23CC4CC(CC(C4)C2)C3)s1	4.4	2.0	-7.0	-2.1	36.1*
Oc1ccc(/C=N/N2CCCCC2)c(O)c1O	·	·	2.1	8.5	·
N#Cc1ccc(CN2CCN(C(=O)CNC(=O)Cc3ccccc3)CC2)cc1	1.1	0.2	-4.2	-6.2	-0.5
Cc1cc(C)n2nc(SCc3nnc(-c4ccccc4Br)o3)nc2n1	1.7	44.5*	-3.1	-0.5	-7.7
COc1ccc(OC)c(NC(=O)C(=O)NNC(=O)c2cccs2)c1	-0.4	19.7	0.1	4.9	38.1*
COc1cccc(C2CC(c3ccc(Cl)cc3)n3nc(N)nc3N2)c1 (configuration not stated)	0.0	4.2	-3.1	-2.8	56.6*
COc1ccccc1N1CCN(CC(O)COc2ccc3c(c2)OCO3)CC1 (configuration not stated)	-0.5	11.8	-5.4	-9.8	1.4
COc1cccc(CNC(=O)c2ccc(CN3CC(=O)N4CCCCC4C3=O)cc2)c1 (configuration not stated)	·	1.4	·	·	·
COC(=O)Nc1nc2c(C)cccc2s1	0.3	-6.2	-2.2	-13.6	37.9*
CCOc1ccc(NC(=O)c2sccc2-n2cccc2)cc1	-1.0	64.5*	-5.0	-9.0	5.0
Cc1cc2c(cc1S(=O)(=O)N1CCN(c3cccc(C)c3C)CC1)OCC(=O)N2	1.3	-2.8	1.0	1.1	50.0*
CCN(CC)S(=O)(=O)c1ccc(/C=C/C(=O)N(c2ccccn2)C2CCCCC2)cc1	2.5	0.8	-0.1	-8.4	-2.3
CCCN1CCN(CCCNC(=O)c2cc3c(=O)oc4ccc(C)cc4c3s2)CC1	0.0	34.4*	-1.5	-11.1	5.4
Cc1ccc(N=Nc2c(N)[nH]n3c(=O)cc(-c4ccccc4)nc23)cc1	-1.0	-13.7	-2.8	-12.5	-7.4
SMILES	D2 ag-1	D2 PAM-1	D2 ag-2	D2 PAM-2	D2 antag
Cc1ccc(C(=O)NNc2ncnc3c2cnn3C)cc1	-0.5	12.0	-1.5	-9.9	30.9*
COCCn1c(C)cc(O)c(C(c2cccc(F)c2)N2CCN(c3ccccc3)CC2)c1=O (configuration not stated)	22.1	-15.4	·	·	·
O=C(COC(=O)/C=C/c1cccc(F)c1)NC1CC1	·	·	-1.8	-18.8	·
CCOc1ccc2nc(NC(=O)c3cc(=O)c4cc(C)cc(C)c4o3)sc2c1	1.7	4.0	·	·	·
CCOC(=O)CC(NC(=O)c1cc2c(=O)n3cccc(C)c3nc2s1)c1ccc(OCC)c(OC)c1 (configuration not stated)	-0.7	6.8	·	·	·
CCOc1cc(-c2noc(N)c2C#N)cc(OCC)c1OCC	0.9	27.2	40.8*	130.3*	0.9
CCCN1C(=O)/C(=C/c2c(N3CCNC(=O)C3CC(=O)OCC)nc3c(C)cccn3c2=O)SC1=S (configuration not stated)	80.9*	-4.0	-1.3	4.0	3.9
CCN(CC)c1ccc(NC(=O)c2c(OC)cccc2OC)c(C)c1	0.6	-10.9	-2.4	-2.1	33.6*
OC(CNCCc1ccc(C(F)(F)F)cc1)COC(c1ccccc1)c1ccccc1 (configuration not stated)	7.1	-5.4	-2.8	-9.6	31.0*
CC1CCCC(C)N1C(=O)Cn1cc(/C=C2/C(=O)Nc3ccccc32)c2ccccc21 (configuration not stated)	1.2	-1.2	-7.8	-7.9	32.3*
Cc1ccc(NC(=O)C2CCCN(c3ncccn3)C2)cc1F (configuration not stated)	-0.6	-7.2	-2.1	-4.3	8.3
CN(C)c1ccc(/C=N/NC(=O)C(O)(c2ccccc2)c2ccccc2)o1	-1.0	3.4	1.0	-8.2	32.6*
Cc1ccc(-c2noc(-c3nnn(CC(=O)Nc4cccc(C(F)(F)F)c4)c3N)n2)cc1	0.3	3.9	·	·	·
Cc1ccc2nc(SCC(=O)N3CCCCCC3)nc(=O)n2c1	0.9	-8.7	-0.5	-3.6	1.1
CCC(CC)C(=O)NC12CC3CC(CC(C3)C1)C2	-1.9	25.0	-2.4	-2.4	32.5*
CCOc1ccc(C(=O)Nc2ccc3nc(SCC(=O)N4CCOCC4)sc3c2)cc1	-1.5	15.0	·	·	·
CCC(C)c1ccccc1N1CC(C(=O)N2CCN(c3ccccc3)CC2)CC1=O (configuration not stated)	·	·	-1.2	10.4	·
CSCCC(NC(=O)c1ccco1)C(=O)OC(C)C(=O)NC(=O)NC1CCCCC1 (configuration not stated)	7.3	·	-2.5	-2.7	49.3*
CCn1c(=O)c2ccccc2n(CC(=O)NC2CCCCC2)c1=O	0.6	-1.0	0.2	0.2	41.7*
Cc1ccn(CCSCC(=O)O)n1	-0.5	-8.7	3.5	7.5	11.3
COc1ccc(C)cc1S(=O)(=O)NCCC1=CCCCC1	0.9	6.9	-3.0	-16.9	18.2
